Records with an inconclusive call do not appear. Values without a mark were called inactive. Calls come from the whole dose curve; as a rule, active = well fitted inhibition curve with a large enough effect; inconclusive = small, poorly fitted or top-dose-only effect; inactive = flat fitted curve, though single readings scatter.
Each compound was assayed against Calcium and integrin-binding protein 1 (Homo sapiens) (UniProt Q99828) (assay: Primary qHTS for Identification of Calcium Integrin Binding Protein 1 (CIB1) Competitor (AID 1508620;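 note: GST tagged CIB1 binding a fluorescein labelled alphaIIb integrin peptide tracer; top concentration of the series differs between compounds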)). Settings: CIB1-GST / FITC-alphaIIb peptide fluorescence polarization; series mostly up to 57.7 µM; activity change, negative = inhibition: at the top concentration.
Chain of Calcium and integrin-binding protein 1 (Homo sapiens) (Q99828 whole entry, looked up): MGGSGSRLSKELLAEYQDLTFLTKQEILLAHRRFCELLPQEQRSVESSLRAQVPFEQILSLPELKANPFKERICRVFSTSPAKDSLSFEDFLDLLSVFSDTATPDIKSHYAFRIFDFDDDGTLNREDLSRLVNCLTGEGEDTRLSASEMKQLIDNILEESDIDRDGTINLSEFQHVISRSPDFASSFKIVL
Outline: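 Fluorescence polarization competition: CIB1-GST (1 uM final) preincubated with compound 15 min at room temperature, then FITC-labeled alphaIIb peptide (100 nM final) added for another 15 min. Polarization read at Ex 480/Em 540.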
`C=C(C)C1Cc2c(ccc3c2OCC(c2ccc(O)cc2O)C3)O1` (centres undefined) was tested, and the “activity change, negative = inhibition” value was -7.83%. `CC1(C)CC[C@]2(C(=O)O)CC[C@]3(C)C(=CCC4[C@@]5(C)C[C@@H](O)[C@H](O)[C@@](C)(CO)C5[C@H](O)C[C@]43C)[C@@H]2C1` (some centres undefined) was tested, and the “activity change, negative = inhibition” value was 2.79%. For `C/C=C/C=C/C=C/C(=O)O[C@@H]1C=C(CO)[C@](O)(CO)[C@@]2(C)CCCC(C)(C)[C@H]12`, the “activity change, negative = inhibition” value was -0.583%. With `C/C(=C\C(=O)C(C)C1CCC2C3=C(CCC21C)C1(C)CCC(=O)C(C)(C)C1(O)CC3)C(C)(C)O` (centres undefined) the “activity change, negative = inhibition” value was -5.71%. In the case of `COC(=O)[C@@H](NC(=O)[C@H](CC(C)C)NC(=O)N(Cc1ccccc1)C[C@@H](O)[C@H](Cc1ccccc1)NC(=O)OC(C)(C)C)C(C)C`, the “activity change, negative = inhibition” value is reported as 5.04% [at 30.2 µM]. With `C/C=C/C=C/C(=O)OC1CC/C=C/C(O)C(O)C(CCC)OC1=O` (centres undefined) the “activity change, negative = inhibition” value was 2.99%. `COc1cc(O)c(C(=O)O)c(CCc2ccccc2)c1` was tested, and the “activity change, negative = inhibition” value was -0.0599% [at 114 µM]. For `CCC(C)/C=C(C)/C=C/C(=O)C1CCC(O)C(C)(O)C1=O` (centres undefined), the “activity change, negative = inhibition” value was -3.84% [at 114 µM]. In the case of `CC1OC(OC2CCC3(C)C(CCC4(C)C3C=CC35OCC6(CCC(C)(C)CC63)CCC45C)C2(C)CO)C(OC2OC(CO)C(O)C(O)C2O)C(O)C1OC1OC(CO)C(O)C(O)C1O` (centres undefined), the “activity change, negative = inhibition” value is reported as -6.19% [at 30.2 µM]. With `CC(NC(=O)[C@H](Cc1ccccc1)NC(=O)OCc1ccccc1)C(=O)CF` (some centres undefined) the “activity change, negative = inhibition” value was 2.64% [at 114 µM]. In the case of `O=C1OC(c2ccc(O)cc2)C(O)=C1Cc1ccccc1` (centres undefined), the “activity change, negative = inhibition” value is reported as -17.6% [at 114 µM]. For `CC(=O)O[C@@H]1C[C@@H](C)[C@](O)(CCC2=CC(=O)OC2)[C@@]2(C)CCCC(C)(C)C12` (some centres undefined), the “activity change, negative = inhibition” value was 2.32%. `CC(CCO)CCC1C2(C)CCCC(C)(C)C2CC[C@@]1(C)O` (some centres undefined) was tested, and the “activity change, negative = inhibition” value was 3.29%. In the case of `CN1C(=O)N(c2cc(Cl)cc(Cl)c2)C(=O)[C@@]1(C)Cc1ccc(Br)cc1`, the “activity change, negative = inhibition” value is reported as -4.73% [at 114 µM]. In the case of `CC1=CCC2C(C)(C)CCCC2(C)C1CC12OC1C(O)C(CO)=CC2O` (centres undefined), the “activity change, negative = inhibition” value is reported as -1.56%. In the case of `CC(=O)N[C@H]1[C@H](O[C@H]2CC[C@]3(C)C4CC=C5[C@@H]6CC(C)(C)CC[C@]6(C(=O)O)[C@H](O)C[C@@]5(C)[C@]4(C)CC[C@H]3C2(C)C)O[C@H](CO)[C@@H](O)[C@@H]1O` (some centres undefined), the “activity change, negative = inhibition” value is reported as 3.68% [at 30.2 µM]. In the case of `CC(C)(C)NS(=O)(=O)c1ccc(-c2ccc3[nH]nc(N)c3c2)cc1`, the “activity change, negative = inhibition” value is reported as -5.17% [at 114 µM]. For `C=C(C)[C@H]1CC[C@]2(C(=O)O)CC[C@]3(C)C(CCC4[C@@]5(C)CCC(=O)C(C)(C)C5CC[C@]43C)C12` (some centres undefined), the “activity change, negative = inhibition” value was -12.1%. In the case of `CC1=C2C[C@H]3OC(=O)[C@H](O)[C@@]4(O)[C@@H](C)[C@@H](O)[C@H](O)C([C@@]2(C)[C@H](O)[C@@H](O)C1)[C@@]34C` (some centres undefined), the “activity change, negative = inhibition” value is reported as -12.9%. With `COC(=O)[C@H](c1ccccc1Cl)N1CCC2SC(=O)C=C2C1` (some centres undefined) the “activity change, negative = inhibition” value was -1.6% [at 114 µM]. For `C=C[C@]1(C)C[C@@H](OC(=O)CSC2C[C@H]3CC[C@@H](C2)N3C)[C@]2(C)[C@H](C)CC[C@]3(CCC(=O)[C@H]32)[C@@H](C)[C@@H]1O` (some centres undefined), the “activity change, negative = inhibition” value was 0.458% [at 114 µM]. In the case of `COc1cc(C)c(C(=O)OC2C(C)OC(OC3CCC(C)C4C3C=C(C)C3/C(C)=C\CC/C(C)=C/C5(C)C=C(C(=O)O)C(C)CC56OC(=O)/C(=C(\O)C34C)C6=O)C(O)C2O)c(OC)c1` (centres undefined), the “activity change, negative = inhibition” value is reported as 26.6% [at 30.2 µM]. With `CC(=O)OC1CC2C(C)(C)C(=O)C=CC2(C)C2CC(=O)C3=C(CCC3C3=CC(O)OC3=O)C12C` (centres undefined) the “activity change, negative = inhibition” value was 0.151%. With `CC(=O)OC12CC(C)C(OC(=O)c3ccccc3)C1/C=C(/C)C(OC(=O)c1ccccc1)CC(=O)C(C)(C)/C=C/C(C)C2=O` (centres undefined) the “activity change, negative = inhibition” value was -6.51% [at 30.2 µM]. With `COc1ccc(C2COc3cc(O)ccc3C2)c(O)c1OC` (centres undefined) the “activity change, negative = inhibition” value was 4.42% [at 114 µM]. In the case of `COc1c2cc(c(O)c1OC)CCCCC(O)CCc1ccc(O)c-2c1` (centres undefined), the “activity change, negative = inhibition” value is reported as -8.66%. `C=CCC/C=C/C#CCCCCCCCC[C@H]1C(=O)O[C@H](C)[C@@H]1O` was tested, and the “activity change, negative = inhibition” value was -4.91%. `COc1cc(O)cc2c1C(=O)OC(C)CCCCCCC2` (centres undefined) was tested, and the “activity change, negative = inhibition” value was -1.17% [at 114 µM]. In the case of `C/C=C(\C)C(=O)OC1CC2C(CC=C3CC(OC4CC(OC)C(OC5CC(OC)C(OC6CC(OC)C(OC7CC(OC)C(OC8CC(OC)C(OC9OC(CO)C(O)C(O)C9O)C(C)O8)C(C)O7)C(C)O6)C(C)O5)C(C)O4)CCC32C)C2(O)CCC(C(C)=O)C12C` (centres undefined), the activity change, negative = inhibition is reported as 0.354% [at 12.4 µM]. Compound `CC1OC(O[C@@H]2[C@H](O)[C@@H](OC3OC(CO)C(O)C(O)C3O)[C@H](OC(=O)[C@]34CCC(C)(C)C[C@H]3C3=CCC5[C@@]6(C)CC[C@H](O[C@@H]7O[C@H](C(=O)O)[C@@H](O)[C@H](O[C@@H]8OC[C@@H](O)[C@H](O)[C@H]8O)[C@H]7O[C@@H]7O[C@H](CO)[C@H](O)[C@H](O)[C@H]7O)[C@@](C)(C=O)C6CC[C@@]5(C)[C@]3(C)C[C@H]4O)O[C@@H]2C)C(O)C(O)C1OC1OCC(O)C(O)C1O` (some centres undefined) has an activity change, negative = inhibition of -2.12% [at 12.4 µM]. `Cc1c(-c2ccc3c(c2)OCO3)oc2ccc(C(O)C(C)O)cc12` (centres undefined) was tested, and the “activity change, negative = inhibition” value was 1.39%. For `C=C1CC2C3(C)C(O)CC(=O)C(C)(C)C3C(O)C(OC(C)=O)C2(C)C2C(=O)OC(C)(C(=O)OC)C(=O)C12C` (centres undefined), the “activity change, negative = inhibition” value was -4.86%. With `CCC(C)/C=C(C)/C=C/C1=CC2=CC(=O)C(C)(O)C(OC(C)=O)C2CO1` (centres undefined) the “activity change, negative = inhibition” value was 12.3%. For `C/C=C(\C)C1C(C)=CC2CCC(OS(=O)(=O)O)C(C)C2C1/C=C/C=C/C(=O)O` (centres undefined), the “activity change, negative = inhibition” value was 3.42%. For `CC[C@@H]1C(=O)O[C@]23C=C[C@@H]4C(C(=O)OC)=CO[C@H](O[C@@H]12)[C@@H]43`, the “activity change, negative = inhibition” value was 2.76% [at 114 µM]. For `COCCN1CCC(C(=O)NO)(S(=O)(=O)c2ccc(Oc3ccc(OC(F)(F)F)cc3)cc2)CC1`, the “activity change, negative = inhibition” value was -4.64% [at 114 µM]. For `CC(=O)O[C@@H]1CC2C(C)(C)C(=O)C=C[C@]2(C)C2CC[C@]3(C)C(=CC(=O)[C@@H]3c3ccoc3)[C@@]21C` (some centres undefined), the “activity change, negative = inhibition” value was 4.58%. In the case of `C=C1CC[C@@]2(OC1)O[C@H]1CC3[C@@H]4CC=C5C[C@H](O[C@H]6OC[C@@H](O)C(O)[C@@H]6O[C@@H]6O[C@@H](C)[C@H](O)[C@@H](O[C@@H]7O[C@H](CO)[C@@H](O)[C@H](O)[C@H]7O)[C@H]6O)C[C@@H](O)[C@]5(C)C4CC[C@]3(C)[C@H]1[C@@H]2C` (some centres undefined), the “activity change, negative = inhibition” value is reported as 0.758% [at 30.2 µM]. With `CC(=O)NC1C(OC2CCC3(C)C(CCC4(C)C3CC=C3C5CC(C)(C)CCC5(C(=O)O)C(O)CC34C)C2(C)C)OC(CO)C(O)C1O` (centres undefined) the “activity change, negative = inhibition” value was 3.4% [at 30.2 µM].
% is set by controls: 0 for no effect and ±100 for the full control effect.
